Screening data deposited in PubChem by National Center for Advancing Translational Sciences (NCATS).
D2 PAM-1: positive allosteric modulators of human D2 dopamine receptor | P14416 | potentiation, % (concentration not given with the values) | AID 624464 | 360,000 tested, 0.23% active | DiscoveRx D2 beta-arrestin cells, luminescence, 90 min; 100% = 57 uM dopamine signal; in the data active means potentiation above about 50%; inconclusive means mostly about 30% to 49%
Target sequence (P14416 whole entry, looked up): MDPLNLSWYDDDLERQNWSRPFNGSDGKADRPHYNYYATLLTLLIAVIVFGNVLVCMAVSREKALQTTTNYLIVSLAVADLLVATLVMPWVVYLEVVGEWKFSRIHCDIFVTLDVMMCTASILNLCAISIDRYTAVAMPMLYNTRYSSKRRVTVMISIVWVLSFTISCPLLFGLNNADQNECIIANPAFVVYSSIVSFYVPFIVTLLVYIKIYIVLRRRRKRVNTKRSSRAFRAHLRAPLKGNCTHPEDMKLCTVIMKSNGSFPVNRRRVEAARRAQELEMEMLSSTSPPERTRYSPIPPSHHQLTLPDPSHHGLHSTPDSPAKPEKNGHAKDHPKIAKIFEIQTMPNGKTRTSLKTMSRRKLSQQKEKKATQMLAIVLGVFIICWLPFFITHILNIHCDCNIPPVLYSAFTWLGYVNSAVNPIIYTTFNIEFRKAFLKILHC
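PathHunter D2 cells, attached overnight at 37 deg C, received compound in DMSO plus dopamine at EC20 (50 nM final) for 90 min at 37 deg C. Beta-arrestin recruitment was read as luminescence after 1 h with detection reagent at ambient temperature.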
D2 antag: antagonists of human D2 dopamine receptor | P14416 | HEK293 TREx D2 cells, calcium flux, dopamine EC80 | inhibition, % at 10 µM | 340,000 tested, 2% active; in the data active means inhibition above about 30%; inactive means below that, where a call was filed; further: 0% is about no effect
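Tetracycline-induced HEK293 T-REx cells expressing D2 force-coupled to calcium signalling were dye-loaded, exposed to compound for 180 s, then challenged with an EC80 of dopamine; calcium flux was followed kinetically for a further 180 s.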
D2 ag-1: activates the human D2 dopamine receptor | DiscoveRx PathHunter D2 beta-arrestin, luminescence, 90 min; 100% = 57 uM dopamine signal | activation, % (test concentration not listed) | 360,000 tested, 0.084% active | AID 624465; in the data active means activation above about 40%; inconclusive means between about 15% and that limit
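Agonist mode: compounds alone added to overnight-plated D2 PathHunter cells for 90 min at 37 C, with 57 uM final dopamine (EC100) defining full response. Beta-arrestin recruitment detected by chemiluminescent reagent, read after 1 h at ambient temperature.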
D2 PAM-2: positively modulates the human D2 dopamine receptor allosterically. AID 485347. P14416. 340,000 tested, 0.34% active. HEK293 T-REx D2, calcium flux, EC20 dopamine potentiation. potentiation, % at 10 µM;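 active means potentiation over 3 SD above the plate norm, cut at about 30% in these data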; further: 0% is about no effect
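Tetracycline-induced HEK293 T-REx cells force-coupled to calcium signalling expressed D2; compounds were pin-added after a 10 s baseline, read kinetically 180 s, then an EC20 dopamine challenge followed with a further 180 s calcium read.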
D2 ag-2: D2 dopamine receptor (human) agonism; 340,000 tested, 0.53% active; activation, % at 2 µM; P14416; HEK293 T-REx D2 cells, calcium flux agonist mode;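 active means activation over 3 SD above normal in the single-dose calcium agonist read, cut at about 30% in these data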; further: 0% is about no effect
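Tetracycline-induced HEK293 T-REx cells with force-coupled D2 receptor, plated overnight at 30 C, loaded with no-wash calcium dye. After a 10 s baseline, compound was pin-added and calcium flux read kinetically for 180 s; calcium rises flagged agonists.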
* marks the source's active call; other numbers are inactive results; ? = inconclusive; . = no result given; ! = repeats disagree. An excerpt weighted towards active compounds, which were near 2.4% of everything screened.

SMILES	D2 PAM-1	D2 antag	D2 ag-1	D2 PAM-2	D2 ag-2
CCCN1C(=O)/C(=C/c2c(N3CCNC(=O)C3CC(=O)OCC)nc3c(C)cccn3c2=O)SC1=S (centres undefined)	4.0	3.9	-1.3	-4.0	80.9*
COc1ccccc1CNC(=O)CCC(=O)N1CC(C)Sc2ccccc21 (centres undefined)	-10.5	31.7*	-9.5	-6.7	-0.1
COC(=O)c1ccc2c(=O)n(CCCCCC(=O)NCCc3ccc(Cl)cc3)c(=O)[nH]c2c1	.	.	.	2.5	.
CCN1CCc2c(sc(NC(=O)c3ccc(S(=O)(=O)N(C)c4ccccc4)cc3)c2C(=O)NC)C1	-1.8	1.4	-7.0	1.1	38.1*
CCCCNC(=O)CCn1c(=O)c2ccccc2n(Cc2ccccc2C#N)c1=O	.	.	.	11.0	-0.9
CN(CCC#N)C(=O)COC(=O)c1ccc(Cl)cc1O	-0.1	46.6*	-1.6	-5.9	1.0
CCOc1ccc(CNC(=O)c2ccc3c(c2)N(CC)CCS3)cc1	-9.5	60.9*	0.9	-17.3	1.0
Cc1ccc(-c2cc(C(=O)O)c3ccccc3n2)s1	-13.2	34.2*	-3.1	-7.9	-0.4
O=[N+]([O-])c1cc(-n2cnnn2)ccc1N1CCC(Cc2ccccc2)CC1	9.3	31.9*	1.9	-11.5	-0.2
CCOC(=O)N1CCN(Cc2ccc(O)c3ncccc23)CC1	-2.4	2.5	4.0	-2.3	24.4
COc1ccccc1N/C(N)=N/c1nc(C)cc(C)n1	-15.9	-0.4	-4.0	-13.3	0.6
COc1ccc2c3c(ccc2c1)C(=O)/C(=C/O)CC3	52.3*	.	?	.	.
Cc1ccccc1NC(=O)Cc1nc(COC(=O)CNS(=O)(=O)c2cccc(Br)c2)cs1	-4.6	34.8*	-1.0	-8.4	-0.3
Cc1ccc(S(=O)(=O)N(C)C)cc1NC(=S)N(CCC#N)Cc1cccnc1	-15.8	43.5*	-4.6	-13.1	-0.1
COc1ccc(N2CCN(Cc3nnc(-c4cccc(Br)c4)o3)CC2)cc1	.	.	.	-5.3	0.1
Cn1c(CCN2CCCC2)nc2cc(NS(=O)(=O)c3ccc(F)cc3)ccc21	-41.6	.	-1.1	.	.
CCc1ccc(CNC(=O)c2ccc(-n3c(C)cc4c3CCC(C)C4)cc2)cc1 (centres undefined)	.	.	.	3.8	-1.5
CC1CCCCN1C(=O)CN1CCC(c2nc3ccc(Cl)cc3[nH]2)CC1 (centres undefined)	-7.0	8.5	-3.5	-6.3	-0.7
COc1cc(OC)c(NC(=O)CSC2=Nc3ccccc3N=C(c3ccc(F)cc3)C2)cc1Cl	.	.	.	-1.1	-1.7
CCNC(=O)c1nn(-c2ccccc2C)nc1CO	.	.	.	2.6	-0.1
O=S(=O)(NCc1ccccc1)c1ccc(S(=O)(=O)N2CCCCC2)cc1	0.5	4.9	-1.5	-4.4	0.0
COc1ccc(NC(=O)CCOc2ccccc2)c(OC)c1	17.6	35.9*	-2.7	8.3	-1.3
Cc1ccc(-c2nc3c(C)cccn3c2Nc2ccccc2C)s1	.	.	.	2.1	0.8
CCc1ccc2[nH]c(=O)c(C(c3nnnn3Cc3ccc(OC)cc3)N3CCOCC3)cc2c1 (centres undefined)	-7.6	-6.4	-2.7	3.3	0.3
CSc1ccc(/C=C(/Sc2nnc(-c3ccccc3)o2)C(=O)O)cc1	-6.5	-17.4	-3.6	2.2	2.3
SMILES	D2 PAM-1	D2 antag	D2 ag-1	D2 PAM-2	D2 ag-2
COC(=O)CCNCCSc1nnc(-c2ccco2)n1Cc1ccccc1	-25.4	32.9*	-5.9	-12.8	2.3
COc1ccccc1OCc1ccc(C(=O)N/N=C/c2ccco2)cc1	-25.2	43.6*	-2.1	-17.9	0.0
C=CCSc1nc(C)c(CCCC)c(=O)[nH]1	-0.4	-8.7	-0.9	9.9	-0.2
C=CCn1c(SCn2nnc3ccccc3c2=O)nnc1-c1ccc(Br)cc1	-5.7	-10.3	-1.0	36.1*	-1.8
O=C(Nc1ccc2c(c1)OCO2)C1CCCCC1	-1.9	-1.9	-1.8	5.8	0.2
NC(=O)COc1ncn(-c2ccccc2)n1	9.9	-3.7	3.0	0.0	-0.3
CCOc1ccc(Br)cc1S(=O)(=O)N1CCCC1	-2.9	53.6*	-0.4	0.2	-0.3
O=C(c1cc2ccccc2o1)N1CCOCC1	-16.3	2.3	-3.3	-12.6	0.0
N=c1c(S(=O)(=O)c2ccccc2)cc2c(=O)n3ccccc3nc2n1Cc1cccnc1	-66.9	44.4*	-4.6	-8.1	0.3
Cc1cc2nc(-c3cccc(NC(=O)COc4ccc(C(C)C)cc4)c3)oc2cc1C	.	.	.	2.4	-0.6
CC(=NO)c1ccc2c(c1)C(=NO)c1ccccc1-2	83.5*	.	13.4	.	.
CCOc1ccccc1NC(=O)CSc1ccc([N+](=O)[O-])cc1	-4.8	40.9*	-3.0	-14.3	0.1
CCOC(=O)C1(CCOC)CCN(Cc2nc(-c3cccs3)oc2C)CC1	-14.2	31.4*	-3.0	-21.7	0.6
Cc1ccc(S(=O)(=O)Nc2ccc(O)c3cccnc23)cc1	?	20.4	9.8	31.1*	-1.5
Cc1nc2n(c(=O)c1CCN1CCC(c3noc4cc(F)ccc34)CC1)CCCC2	.	86.3*	.	.	.
COc1ccc(C(=O)NC2CCN(S(=O)(=O)c3ccccc3F)CC2)cc1	-4.6	32.6*	-4.9	9.1	-0.1
Brc1ccccc1OCCNCc1ccccc1	-16.6	94.0*	0.2	-20.2	1.3
Cn1c(=S)[nH]c2scc(-c3cccs3)c2c1=O	67.5*	.	14.4	.	.
OCCN1CCN(Cc2ccc3ccccc3c2)CC1	-3.5	-2.1	-5.8	-11.5	0.0
CCOc1cc(-c2ccc(OC(=O)c3ccc(C)cc3)c(OC)c2)cc(=O)c2c(C)oc(C)c12	.	.	.	-19.7	-1.5
Cc1ccccc1-n1nnnc1SCC(=O)c1c(N)n(C)c(=O)n(C)c1=O	-2.2	17.9	0.8	12.3	10.3
Cc1ccc(NC(=O)Cn2c(=O)ccc3cc(S(=O)(=O)N4CCCC4)ccc32)cc1N(C)C	.	.	.	-4.6	-0.1
CC1CN(CCOCCSc2ccc(Cl)cc2)CC(C)O1 (centres undefined)	-62.4	50.2*	-1.2	-14.1	-0.7
Cc1ccc(CC(=O)Nc2ncc([N+](=O)[O-])s2)cc1	67.4*	17.4	-4.5	3.8	1.8
Cc1cc(C)c(NC(=O)C2CCN(c3nn4c(=O)cc(C)nc4s3)CC2)c(C)c1	.	.	.	.	-0.1
O=C(CNCc1ccco1)Nc1ccccc1-n1cccc1	-3.6	38.0*	-0.3	12.3	-0.3
CN(C)c1ccc(S(=O)(=O)NCC(=O)NCCC2=CCCCC2)cc1[N+](=O)[O-]	-32.4	31.4*	-3.5	-9.2	-0.2
